Data reported in PubChem BioAssay AID686978 (National Center for Advancing Translational Sciences (NCATS), 2013).
Out of some 420,000 compounds screened, about 64,000 (15%) were called active. Another 27% or so got no clear call; they are omitted. Not all results are given here. A number with no mark means an inactive call. The call rests on the fitted dose curve; in most records, active means well fitted inhibition curve with a large enough effect; inconclusive means small, poorly fitted or top-dose-only effect; inactive means flat fitted curve, though single readings scatter.

Experiment: qHTS for Inhibitors of human tyrosyl-DNA phosphodiesterase 1 (TDP1): qHTS in cells in absence of CPT; further: nearly all actives have a fitted effect of over 55% in size
Details: DT40 Tdp1-/- hTDP1 cells, no CPT, ATP luminescence, 48 h; activity change, negative = growth inhibition: at 46.2 µM (top of the series)
Procedure, shortened: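 Chicken DT40 Tdp1-/- cells stably complemented with human TDP1 were seeded at 400 cells/well with DMSO in place of 20 nM camptothecin. After compound pinning, cells grew at least 48 hr at 37 °C; viability read by CellTiter-Glo luminescence.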
On the % scale 0 is the no-effect control and ±100 the full control effect; potency means the concentration at half of the fitted maximal effect.

**Q.** Which “activity change, negative = growth inhibition” value does the source give for `C/C(=N\NC(=O)c1ccc(CSc2nc(C)cc(C)n2)cc1)C1CCCCC1` here?
**A.** -16.8%

**Q.** For `O=C(Nc1cccc2ncccc12)c1ccc(-c2ccc(Cl)cc2Cl)o1`, which Potency is on record?
**A.** 20.6 µM (active)

**Q.** Which “activity change, negative = growth inhibition” value does the source give for `Cc1c(Cl)cccc1NC(=O)CC1SC(=NCC2CCCO2)NC1=O` (stereo not given) here?
**A.** -9.62%

**Q.** Which “activity change, negative = growth inhibition” value does the source give for `O=C(c1c(Cl)cccc1Cl)N1CCN(c2cccc3[nH]ccc23)CC1` here?
**A.** -22.9%

**Q.** Which “activity change, negative = growth inhibition” value does the source give for `NS(=O)(=O)c1ccc(NS(=O)(=O)/C=C/c2ccccc2)cc1` here?
**A.** -16.4%

**Q.** With `COc1cc(Cl)c(C)cc1NC(=O)COC(=O)c1cc(SC)ccc1Cl` as the compound, how does the “activity change, negative = growth inhibition” value read?
**A.** 1.67%

**Q.** Which “activity change, negative = growth inhibition” value does the source give for `COc1ccc(/C=C(/NC(=O)c2ccccc2)C(=O)Nc2cccc(C(=O)O)c2)cc1` here?
**A.** 4.78%

**Q.** Which Potency does the source give for `CCOc1ccc(NC(=O)c2c(NC(=O)Cc3ccccc3)sc3c2CCC(C)C3)cc1` (stereo not given) here?
**A.** 20.6 µM (active)

**Q.** Which Potency does the source give for `COc1ccc(NC(=O)C2(C)Cc3c(-c4cccc(NC(C)=O)c4)ccnc3O2)cc1` (stereo not given) here?
**A.** 1.16 µM (active)

**Q.** With `CCOC(=O)c1c(C)c(C(=O)NCCc2ccc(S(N)(=O)=O)cc2)c(C)n1CC` as the compound, how does the “activity change, negative = growth inhibition” value read?
**A.** -20.4%

**Q.** For `CCOc1ccc(-c2cc3nc(C4CCN(C(=O)OC(C)(C)C)CC4)c(C(=O)Nc4ccc(C(=O)OC)cc4)cn3n2)cc1`, which “activity change, negative = growth inhibition” value is on record?
**A.** 21.5%

**Q.** For `COCc1c(C(=O)NC2CCCCC2)cnn1-c1nccc(-c2ccccc2OC)n1`, which “activity change, negative = growth inhibition” value is on record?
**A.** -2.16%

**Q.** For `O=C(Nc1ccc2c(c1)[C@@H]1C[C@@H](CC(=O)N3CCCCC3)O[C@@H](CO)[C@@H]1O2)NC1CCCCC1`, which “activity change, negative = growth inhibition” value is on record?
**A.** -20.2%

**Q.** Which “activity change, negative = growth inhibition” value does the source give for `CCS(=O)(=O)c1ccc(O)c(NC(=O)COc2ccc(Cl)cc2)c1` here?
**A.** -25.9%

**Q.** For `COc1ccc(C2CC(c3ccccc3)=NN2C(=O)CSc2nccc(=O)[nH]2)cc1` (stereo not given), which “activity change, negative = growth inhibition” value is on record?
**A.** -5.98%

**Q.** With `COc1ccc(N2C(=O)CC(Nc3ccc(F)cc3)C2=O)c([N+](=O)[O-])c1` (stereo not given) as the compound, how does the “activity change, negative = growth inhibition” value read?
**A.** -3.43%

**Q.** For `O=C(Nc1ccc(S(=O)(=O)N2CCOCC2)cc1)C1CCN(S(=O)(=O)c2ccc(Cl)cc2)CC1`, which Potency is on record?
**A.** 10.3 µM (active)

**Q.** For `Cc1cccnc1NC(=O)Cn1c(=O)oc2ccccc21`, which “activity change, negative = growth inhibition” value is on record?
**A.** 0.103%

**Q.** With `COc1cccc(NCCC(=O)c2cccc([N+](=O)[O-])c2)c1` as the compound, how does the Potency read?
**A.** 14.6 µM (active)

**Q.** With `CC(C)c1ccc(NC(=O)Cn2ncc3ccccc32)cc1` as the compound, how does the “activity change, negative = growth inhibition” value read?
**A.** -26.9%

**Q.** Which Potency does the source give for `CN1CCN(c2ncc3c(n2)CC(c2ccccc2F)CC3=O)CC1` (stereo not given) here?
**A.** 18.4 µM (active)

**Q.** Which Potency does the source give for `O=C(Nc1ccccc1)Nc1nnc(COc2ccccc2F)s1` here?
**A.** 10.3 µM (active)

**Q.** With `CC(=O)Nc1ccc(NC(=O)CSCc2cnn(-c3ccccc3)c2-n2cccc2)cc1` as the compound, how does the “activity change, negative = growth inhibition” value read?
**A.** -14.5%

**Q.** Which “activity change, negative = growth inhibition” value does the source give for `O=C(CSc1ccc([N+](=O)[O-])cn1)Nc1ccc(N2CCOCC2)c(Cl)c1` here?
**A.** -0.829%

**Q.** For `Cc1cc(C)cc(C(=O)NC2C(=O)N3C(C(=O)O)=C(CSc4nnc(C)s4)CSC23)c1` (stereo not given), which “activity change, negative = growth inhibition” value is on record?
**A.** 7.63%

**Q.** With `COc1ccc(CN(CC(=O)NC2CCCC2)C(=O)CCC(=O)Nc2cc(C)on2)cc1` as the compound, how does the “activity change, negative = growth inhibition” value read?
**A.** -10.2%

**Q.** For `O=C(CSc1ccc(/C=N/NC(=O)c2cccc(F)c2)o1)Nc1ccccc1`, which “activity change, negative = growth inhibition” value is on record?
**A.** -7.37%

**Q.** With `Cc1ccc(NC(=O)CSc2nnc3[nH]c(=O)cc(C)n23)cc1Cl` as the compound, how does the “activity change, negative = growth inhibition” value read?
**A.** 2.16%

**Q.** With `C#CCOCCOCCOCCNc1nc(N2CCN(C(=O)Cn3cc(CCCCN)nn3)CC2)nc(N2CCN(C(=O)[C@H](CCCCN)n3cc(CCC(=O)O)nn3)CC2)n1` as the compound, how does the “activity change, negative = growth inhibition” value read?
**A.** 1.14%

**Q.** Which “activity change, negative = growth inhibition” value does the source give for `COc1cccc(/C=N\Nc2nncc(-c3ccccc3)n2)c1` here?
**A.** -26%

**Q.** With `Cc1ccc(CNC(=O)COc2ccc(S(=O)(=O)NC(C)C)cc2)cc1` as the compound, how does the “activity change, negative = growth inhibition” value read?
**A.** -10.9%

**Q.** For `Cc1ccc2nc3c(cc(C(=O)NC4CCCCC4)c(=N)n3C(C)C)c(=O)n2c1`, which “activity change, negative = growth inhibition” value is on record?
**A.** -10.7%

**Q.** With `COc1ccc(OC)c(C2N(c3ccccn3)C(=O)C3CCCN32)c1` (stereo not given) as the compound, how does the “activity change, negative = growth inhibition” value read?
**A.** -5.04%

**Q.** For `Cc1nn(C)cc1C(=O)c1ccccc1`, which “activity change, negative = growth inhibition” value is on record?
**A.** 1.93%

**Q.** With `CC(Nc1nc(N2CCOCC2)nc2ccccc12)c1ccccc1` (stereo not given) as the compound, how does the Potency read?
**A.** 18.4 µM (active)

**Q.** Which “activity change, negative = growth inhibition” value does the source give for `O=C(CCS(=O)(=O)Cc1ccccc1F)NCCCN1CCCCC1` here?
**A.** -11.3%

**Q.** Which Potency does the source give for `COc1cc(OC)c(NC(=O)c2c3c(nn2C)-c2ccccc2SC3)cc1Cl` here?
**A.** 16.4 µM (active)

**Q.** With `Cc1nn(-c2ccccc2)c(NC(=O)c2cccs2)c(-c2ccc(Cl)cc2)c1=O` as the compound, how does the “activity change, negative = growth inhibition” value read?
**A.** -7.27%

**Q.** Which “activity change, negative = growth inhibition” value does the source give for `CCOC(=O)c1c(C)[nH]c(C)c1C(=O)CSc1nc(N)cc(N)n1` here?
**A.** -4.75%

**Q.** Which Potency does the source give for `COCC(C)n1c(C)cc(C(=O)CSc2cc(C)c3ccccc3n2)c1C` (stereo not given) here?
**A.** 16.4 µM (active)

**Q.** With `CCC(C)OC(=O)C(C)Oc1ccc(-c2ccccc2)cc1` (stereo not given) as the compound, how does the “activity change, negative = growth inhibition” value read?
**A.** -4.46%

**Q.** Which “activity change, negative = growth inhibition” value does the source give for `COC(=O)C(CC(=O)Nc1cc(C)ccc1C)Nc1ccccc1OC` (stereo not given) here?
**A.** -2%

**Q.** Which “activity change, negative = growth inhibition” value does the source give for `O=C(OCc1cn(-c2ccc(Cl)c(Cl)c2)nn1)c1ccccc1Cl` here?
**A.** -0.626%

**Q.** Which “activity change, negative = growth inhibition” value does the source give for `COCCn1c(=O)c(-c2ccc(OC)cc2)nc2cnc(Oc3cccc(Cl)c3)nc21` here?
**A.** -9.79%

**Q.** For `CC(=O)Nc1ccc(NC(=O)C(C)n2c3ccccc3c3nc(=O)cc(C)n32)cc1` (stereo not given), which “activity change, negative = growth inhibition” value is on record?
**A.** -20.6%

**Q.** For `COC(=O)C[C@@H]1C=C[C@@H](NC(=O)c2ccc3c(c2)OCO3)[C@@H](CO)O1`, which “activity change, negative = growth inhibition” value is on record?
**A.** -10.5%

**Q.** For `CC(=O)Nc1ccc(Nc2ncnc3c2nnn3Cc2ccccc2Cl)cc1`, which “activity change, negative = growth inhibition” value is on record?
**A.** -17.5%

**Q.** Which Potency does the source give for `Cc1c(Cl)c([N+](=O)[O-])nn1Cc1ccc(C(=O)N/N=C\c2cc(Cl)ccc2O)o1` here?
**A.** 4.61 µM (active)

**Q.** With `Cc1ccc2c(c1)N(CC(=O)NCC1CCCO1)C(=O)CO2` (stereo not given) as the compound, how does the “activity change, negative = growth inhibition” value read?
**A.** 2.23%

**Q.** For `CN(C)/C=C/c1c(C#N)c(=O)ncn1Cc1ccccc1`, which “activity change, negative = growth inhibition” value is on record?
**A.** 11.3%
